Results as given in PubChem BioAssay (NCATS).
Results filed as inconclusive are left out. Where a call stands in place of a potency, no number is given. Activity calls are given as the source filed them. Calls follow the shape of the dose curve; as a rule, active = well fitted curve in the direction sought with a large enough effect; inconclusive = small, poorly fitted or top-dose-only effect, or another doubt; inactive = no such curve, though single readings can be large or run the other way.
Potency is read from the fitted curve at half-maximal effect.

Assay: qHTS for differential inhibitors of proliferation of Plasmodium falciparum line GB4 (AID 1816);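 also: parasite growth measured after 72 h incubation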
Conditions: Potency: Plasmodium falciparum GB4 proliferation inhibition; series mostly up to 28.7 µM
With `CN(C)C(=O)Oc1ccc[n+](C)c1` the Potency was “inactive”. In the case of `C[C@]12C=CC(=O)C=C1CC[C@H]1[C@@H]3C[C@@H](O)[C@](O)(C(=O)CO)[C@@]3(C)C[C@H](O)[C@@]12F`, the Potency is reported as “inactive”. In the case of `C[n+]1cc2c3c(ccc2c2ccc4cc5c(cc4c21)OCO5)OCO3`, the Potency is reported as 2.82 µM (active). In the case of `Nc1ncn([C@@H]2O[C@H](CO)[C@@H](O)[C@H]2O)c(=O)n1`, the Potency is reported as “inactive”. In the case of `CN(C)C/C=C(/c1ccc(Br)cc1)c1cccnc1`, the Potency is reported as 12.6 µM (active). For `CCOC(=O)C1=C(C)NC(C)=C(C(=O)OC)C1c1cccc(Cl)c1Cl` (stereo unspecified), the Potency was 12.6 µM (active). With `C[N+](C)(C)CCOC(=O)CCC(=O)OCC[N+](C)(C)C` the Potency was “inactive”. In the case of `C(=C\c1ccccc1)/CN1CCN(C(c2ccccc2)c2ccccc2)CC1`, the Potency is reported as 8.91 µM (active). With `Cc1nc2c([nH]1)c(=O)n(C)c(=O)n2Cc1ccco1` the Potency was “inactive”. With `OCCN1CCN(CC/C=C2/c3ccccc3Sc3ccc(C(F)(F)F)cc32)CC1` the Potency was 2.24 µM (active). With `COCCCC/C(=N\OCCN)c1ccc(C(F)(F)F)cc1` the Potency was 5.62 µM (active). For `CCC(=O)c1ccc2c(c1)N(CCCN(C)C)c1ccccc1S2`, the Potency was 11.2 µM (active). In the case of `NS(=O)(=O)c1cc2c(cc1Cl)NC(C1CC3C=CC1C3)NS2(=O)=O` (stereo unspecified), the Potency is reported as “inactive”. With `CSc1ccc(C(=O)c2[nH]c(=O)[nH]c2C)cc1` the Potency was “inactive”. For `C[C@]12CCC(=O)C=C1CC[C@@H]1[C@@H]2C(=O)C[C@@]2(C)[C@H]1CC[C@]2(O)C(=O)CO`, the Potency was “inactive”. In the case of `NC(=O)c1ncn([C@@H]2O[C@H](CO)[C@@H](O)[C@H]2O)c1O`, the Potency is reported as “inactive”.
